Screening data from PubChem.
HTR5A ag ctr – HTR5A agonism, opioid heterodimer counter-screen. P47898. HTR5A agonist assay, luminescence, cell-based. activation, % at 9.3 µM. 340,000 tested, 0.61% active; in the data active = activation mostly above about 9.5%, no sharp cut-off; inactive = mostly below about 7.6%;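 note: 0% = cells with vehicle only and 100% = reference agonist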
OPRM1-OPRD1 inv – mu-delta opioid heterodimer inverse agonism; inhibition, % at 9.3 µM; cell-based MOR-DOR heterodimer luminescence; P35372+P41143; AID 504357; 340,000 tested, 0.21% active; in the data active = inhibition above about 22%, passing the limit was not always enough;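 note: 0% = cells with DMSO and 100% = wells without cells with DMSO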
Target sequence (P35372 whole entry, looked up): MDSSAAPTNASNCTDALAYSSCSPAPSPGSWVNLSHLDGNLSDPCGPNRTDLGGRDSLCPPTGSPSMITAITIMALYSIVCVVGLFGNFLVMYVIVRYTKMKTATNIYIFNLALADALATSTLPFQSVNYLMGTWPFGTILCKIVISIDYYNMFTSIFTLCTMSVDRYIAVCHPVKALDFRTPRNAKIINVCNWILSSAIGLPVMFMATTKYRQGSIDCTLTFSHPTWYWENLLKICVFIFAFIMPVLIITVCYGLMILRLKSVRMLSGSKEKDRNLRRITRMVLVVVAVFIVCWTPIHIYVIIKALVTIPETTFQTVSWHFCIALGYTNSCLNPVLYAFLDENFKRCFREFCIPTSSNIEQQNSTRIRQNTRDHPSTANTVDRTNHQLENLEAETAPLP
Target sequence (P41143 whole entry, looked up): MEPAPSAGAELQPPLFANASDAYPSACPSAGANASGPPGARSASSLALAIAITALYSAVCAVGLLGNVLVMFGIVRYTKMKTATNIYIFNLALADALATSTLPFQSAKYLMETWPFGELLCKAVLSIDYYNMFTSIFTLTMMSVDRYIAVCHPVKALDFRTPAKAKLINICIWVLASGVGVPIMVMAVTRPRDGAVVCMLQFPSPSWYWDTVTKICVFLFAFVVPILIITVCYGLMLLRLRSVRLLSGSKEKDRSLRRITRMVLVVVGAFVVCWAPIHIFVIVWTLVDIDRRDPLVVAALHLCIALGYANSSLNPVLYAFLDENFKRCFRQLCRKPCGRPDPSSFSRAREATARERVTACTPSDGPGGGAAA
HTR5A inv ctr – HTR5A inverse agonism, opioid heterodimer counter-screen; 340,000 tested, 0.083% active; HTR5A cell line, luminescence; inhibition, % at 9.3 µM; in the data active = inhibition mostly above about 23%, no sharp cut-off; inactive = mostly below about 18%;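 note: 0% = cells with DMSO and 100% = no-cell wells with DMSO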
OPRM1-OPRD1 ag – OPRM1-OPRD1 heterodimerization agonism. 340,000 tested, 0.3% active. activation, % at 9.3 µM. cells, luminescence;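 note: 0% = vehicle-treated cells and 100% = reference agonist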
MOR-DOR ag conf – confirmation of human OPRM1-OPRD1 heterodimerization agonists; shares compounds with OPRM1-OPRD1 ag; cells, MOR-DOR heterodimerization, luminescence complementation; activation, % at 9.3 µM; 830 tested, 45% active;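 note: 0% = vehicle-treated cells and 100% = reference agonist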
HTR5A ag counter – HTR5A agonism, opioid heterodimer counter-screen; shares compounds with OPRM1-OPRD1 ag; HTR5A agonist counterscreen, cell luminescence; activation, % at 9.3 µM; 830 tested, 8% active; AID 504905; in the data active = activation above about 17%;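 note: 0% = vehicle-treated cells and 100% = reference agonist response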
An asterisk follows results filed as active; i = inactive; . = no result given. An excerpt weighted towards active compounds, which were near 1.1% of everything screened. Cut-off read from the data, not from the text of the source, unless noted: active = activation above about 18%; inactive = the rest.

SMILES	HTR5A ag ctr	OPRM1-OPRD1 inv	HTR5A inv ctr	OPRM1-OPRD1 ag	MOR-DOR ag conf	HTR5A ag counter
CCCCCCCCCCOC(=O)Cn1c(COc2ccccc2C)[n+](C)c2ccccc21	13*	-134	-48	28*	35*	14
O=C(Cn1nnc2ccccc21)OCC(=O)c1ccccc1	1	17	5	-3	.	.
CCOC(=O)C1(Cc2cccc(OC)c2)CCCN(Cc2c(C)nn(C(C)C)c2C)C1 (configuration not stated)	-7	-3	7	1	.	.
C[C@@H](C[C@@H](O)[C@H](O)C(C)(C)O)[C@@H]1CC[C@]2(C)C3=CC[C@H]4C(C)(C)C(=O)CC[C@]4(C)[C@H]3CC[C@@]12C	-3	-112	8	19*	7	0
CCOC(=O)C1(CC2CCCCO2)CCN(Cc2cc3ccccc3[nH]2)CC1 (configuration not stated)	4	i	-9	307*	2	-1
C=CCSC(=C(C#N)C#N)c1cc2c([nH]1)CCCC2	-3	-22	-17	4	.	.
Nc1c(N(Cc2ccccc2)C(=O)COc2cccc(Cl)c2)c(=O)[nH]c(=O)n1Cc1ccccc1	2	-134	0	21*	-2	-3
O=c1[nH]c(C2CCN(S(=O)(=O)c3ccccc3F)CC2)nc2c1nnn2Cc1ccc(OC(F)(F)F)cc1	3	-17	4	3	.	.
CC(=O)Nc1ccc(S(=O)(=O)Nc2ccccc2N2CCOCC2)cc1	-3	-3	7	1	.	.
COc1ccc(NC(=O)COc2ccccc2C(=O)NCC(c2ccccc2)N(C)C)cc1Cl (configuration not stated)	-1	i	-2	64*	62*	0
CC(C)Nc1nc(SC(C)C(=O)Nc2ccccc2)nc(N(C)C)n1 (configuration not stated)	0	4	0	-1	.	.
CCCn1cc(CN2CCC(Cc3cccc(F)c3)(C(=O)OCC)CC2)c(C)n1	1	9	-3	-2	.	.
Cn1cnc(C(=O)NC2CCN(C(=O)OC(C)(C)C)CC2)c1C(=O)NC1CCN(C(=O)OC(C)(C)C)CC1	0	13	13	-2	.	.
O=C(Nc1cc(Cl)cc(Cl)c1)c1ccc(Cn2c(=O)[nH]c3ccsc3c2=O)cc1	-3	-134	-11	25*	0	0
CCC(=O)NC(C)C(c1cccs1)N1CCN(c2ccccc2)CC1 (configuration not stated)	-4	-177	16	31*	0	2
COCCN(C(=O)C1CC(=O)N(Cc2ccccc2)C1)c1nc(-c2ccc([N+](=O)[O-])cc2)cs1 (configuration not stated)	-4	i	15	127*	154*	1
CN(C)c1ccc(N=Nc2ccc(S(N)(=O)=O)cc2)cc1	-11	5	26	-1	.	.
COCC(=O)OC1CCn2c1nc1c2C(=O)C(C)=C(NC(C)=O)C1=O (configuration not stated)	6	-111	-22	23*	-2	-4
Cn1c(-c2c(N)n(CCc3ccccc3)c3nc4ccccc4nc23)nc2ccccc21	4	i	-14	250*	235*	6
COc1ccc(C(=O)NCC(C)(C)CNC(=O)c2ccc(OC)c(OC)c2)cc1OC	1	1	-13	0	.	.
O=C1c2cc([N+](=O)[O-])ccc2-c2cc(Cl)c(NC(=O)C(F)(F)F)cc21	-3	1	11	0	.	.
CC/C(=N\NC(=O)c1ccc(CN(C)S(=O)(=O)c2ccc(C)cc2)cc1)c1ccc(OC(F)F)cc1	0	-165	-6	31*	1	1
CCOC(=O)c1nnn(CC(=O)N2N=C(c3cc(C)ccc3C)CC2c2ccc(OC)cc2)c1C(=O)OCC (configuration not stated)	1	-109	18	20*	2	62*
Cc1ccccc1NC(=O)COc1coc(CN2CCCc3ccccc32)cc1=O	-4	-11	9	2	.	.
O=C(NCCc1ccccc1)C(c1cccs1)N(C(=O)CCl)c1ccc(Cl)cc1 (configuration not stated)	32*	i	-85	87*	14	4
SMILES	HTR5A ag ctr	OPRM1-OPRD1 inv	HTR5A inv ctr	OPRM1-OPRD1 ag	MOR-DOR ag conf	HTR5A ag counter
Fc1cccc(NCCc2c[nH]c3ccccc23)n1	-3	-26	12	5	.	.
COc1cc(OC)cc(C(=O)Nc2ccc(Nc3ccccc3)cc2)c1	-2	5	6	-1	.	.
O=C(NCCN1CCOCC1)C1CCC(=O)N1C1CCCCC1 (configuration not stated)	1	14	6	-2	.	.
Cc1cccc(CC(Cc2nc3ccccc3[nH]2)c2nc3ccccc3[nH]2)c1 (configuration not stated)	-5	-109	12	18*	2	-4
CCNc1nc(NCC)n2c(SCC(=O)Nc3cc(Cl)ccc3OC)nnc2n1	-1	9	15	-2	.	.
Cc1cc(/C=C2\SC(=Nc3ccccc3)NC2=O)c(C)n1-c1ccc(S(N)(=O)=O)cc1	6	i	-18	120*	140*	-2
COC(=O)C(Cc1cccc(C)n1)(c1ccccc1)c1ccccc1	0	i	0	113*	153*	2
CCOc1nc(C)ccc1-c1noc(-c2cccnc2)n1	-1	-1	2	0	.	.
CCN(Cc1ccccc1)S(=O)(=O)c1ccc(C(=O)N(CCCN(C)C)c2nc3cc4c(cc3s2)OCO4)cc1	3	-138	-8	25*	0	-3
CC1=C/C(=N\OS(=O)(=O)c2ccccc2)C(C)=CC1=O	11*	-417	13	78*	47*	7
Cc1cccc(NC(=S)NCC(c2cccnc2)N(C)C)c1 (configuration not stated)	-1	i	5	218*	210*	-3
Cc1noc(C)c1COC(=O)CNC(=O)c1cccc(F)c1	-1	3	13	-1	.	.
CN1CCN(c2ccc(NC(=O)c3ccc(-c4ccccc4F)o3)cc2)CC1	4	i	-38	158*	249*	7
CN1CCN(CC(O)COc2ccccc2)CC1 (configuration not stated)	-1	3	3	-1	.	.
NC(=O)c1cc(Cc2ccccc2)sc1NC(=O)c1ccco1	3	-5	-10	1	.	.
Cc1cccc(-n2nc(C(=O)c3ccco3)cc(-c3nc4ccccc4[nH]3)c2=N)c1	-1	-222	3	31*	1	0
CCOC(=O)C1(CCOc2ccccc2)CCN(Cc2cccc(-n3cccn3)c2)CC1	1	-170	-2	33*	17	-1
CCOC(=O)C1CCN(Cc2cc(=O)oc3cc(C)c(Cl)cc23)CC1	-3	-2	10	0	.	.
